Results reported in the supplement of paper PMC10037445.
Whole data set: some 2,900 compounds, median “NF-kB SEAP reporter activity, fold change vs agonist alone” near 0.99, cut for the highest 2% near 2.6. This excerpt belongs to a sample that is enriched for the highest values.

What was measured:
RAW-Dual [1] = assay: NF-kB SEAP reporter activity, fold change vs agonist alone; higher = enhanced NF-kB activity; conditions: cytotoxicity flag (confluency mask): not cytotoxic
How it was run: (§1)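 RAW-Dual macrophages (50,000 cells/well in DMEM, 384-well plates) received 50 nL of library stock by pin tool, then a PRR agonist 1 h later, and were kept at 37 °C, 5% CO2. After 20 hours, supernatant was read for IRF by QuantiLuc luminescence and for NF-κB by QuantiBlue absorbance at 620 nm. Reporter activity is fold change over agonist-alone wells. Cytotoxic wells had IncuCyte confluency below 70% of agonist controls in both mask sets.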

RAW-Dual [2] = assay: NF-kB SEAP reporter activity, fold change vs agonist alone; cytotoxicity flag (confluency mask): not cytotoxic; higher = enhanced NF-kB activity
How it was run: as §1

RAW-Dual [3] = assay: NF-kB SEAP reporter activity, fold change vs agonist alone; cytotoxicity flag (confluency mask): cytotoxic (confluency <70% of control); higher = enhanced NF-kB activity
How it was run: as §1

[4] = library stock concentration (final ~1000-fold dilution): 10 mM, agonist: Imiquimod (TLR7) […]
[5] = library stock concentration (final ~1000-fold dilution): 10 mM, agonist: MPLA (TLR4) […]
[6] = agonist: ODN 1826 (TLR9) 0.5 ug/mL
[7] = agonist: Pam2CSK4 (TLR2/6) 0.1 ug/mL
[8] = agonist: Pam3CSK4 (TLR2/1) 0.1 ug/mL

COc1cc(N2CCC(N(C)C)CC2)ccc1Nc1ncc(Cl)c(Nc2ccccc2P(C)(C)=O)n1
NF-kB SEAP reporter activity (RAW-Dual [1]; [4]): 1.64 | NF-kB SEAP reporter activity (RAW-Dual [1]; [5]): 2.05

COc1cc(N2CCC(N3CCN(C)CC3)CC2)ccc1Nc1ncc(Cl)c(Nc2ccccc2S(=O)(=O)C(C)C)n1 (library stock concentration (final ~1000-fold dilution): 2 mM)
NF-kB SEAP reporter activity (RAW-Dual [2]; agonist: LPS (TLR4) 0.1 ug/mL): 1.66 | NF-kB SEAP reporter activity (RAW-Dual [2]; [6]): 0.603 | NF-kB SEAP reporter activity (RAW-Dual [2]; [7]): 0.757 | NF-kB SEAP reporter activity (RAW-Dual [2]; [8]): 1.2

COc1cc(N2CCC(N3CCN(C)CC3)CC2)ccc1Nc1ncc(Cl)c(Nc2ccccc2P(C)(C)=O)n1
NF-kB SEAP reporter activity (RAW-Dual [1]; library stock concentration (final ~1000-fold dilution): 2 mM, agonist: Imiquimod (TLR7) […]): 1.15 | NF-kB SEAP reporter activity (RAW-Dual [1]; library stock concentration (final ~1000-fold dilution): 2 mM, agonist: MPLA (TLR4) […]): 1.26

COc1cc(N2CCC(N(C)C)CC2)ccc1Nc1ncc(Cl)c(Nc2ccccc2P(C)(C)=O)n1 (library stock concentration (final ~1000-fold dilution): 10 mM)
NF-kB SEAP reporter activity (RAW-Dual [2]; agonist: LPS (TLR4) 0.1 ug/mL): 1.87 | NF-kB SEAP reporter activity (RAW-Dual [2]; [6]): 1.64 | NF-kB SEAP reporter activity (RAW-Dual [2]; [7]): 1.03 | NF-kB SEAP reporter activity (RAW-Dual [2]; [8]): 1.46

C=CC(=O)Nc1cccc(Oc2nc(Nc3ccc(N4CCN(C)CC4)cc3OC)ncc2Cl)c1 (library stock concentration (final ~1000-fold dilution): 10 mM)
NF-kB SEAP reporter activity (RAW-Dual [2]; agonist: LPS (TLR4) 0.1 ug/mL): 0.915 | NF-kB SEAP reporter activity (RAW-Dual [2]; [6]): 0.863 | NF-kB SEAP reporter activity (RAW-Dual [2]; [7]): 0.802 | NF-kB SEAP reporter activity (RAW-Dual [2]; [8]): 0.684

C=CC(=O)Nc1cccc(Oc2nc(Nc3ccc(N4CCN(C)CC4)cc3OC)ncc2Cl)c1
NF-kB SEAP reporter activity (RAW-Dual [1]; [4]): 0.931 | NF-kB SEAP reporter activity (RAW-Dual [1]; [5]): 0.977

Cc1cc(Nc2ncc(Cl)c(Nc3ccccc3S(=O)(=O)C(C)C)n2)c(OC(C)C)cc1C1CCNCC1 (library stock concentration (final ~1000-fold dilution): 10 mM)
NF-kB SEAP reporter activity (RAW-Dual [3]; agonist: LPS (TLR4) 0.1 ug/mL): 0.198 | NF-kB SEAP reporter activity (RAW-Dual [3]; [6]): 0.674 | NF-kB SEAP reporter activity (RAW-Dual [3]; [7]): 0.845 | NF-kB SEAP reporter activity (RAW-Dual [3]; [8]): 0.455

COc1cc(N2CCC(N3CCN(C)CC3)CC2)ccc1Nc1ncnc(Nc2ccccc2S(=O)(=O)C(C)C)n1
NF-kB SEAP reporter activity (RAW-Dual [1]; [4]): 0.945 | NF-kB SEAP reporter activity (RAW-Dual [1]; [5]): 1.14

Cl.Cl.NC1CCC(NC2CC2c2ccccc2)CC1 (configuration not stated)
NF-kB SEAP reporter activity (RAW-Dual [1]; [4]): 1.03 | NF-kB SEAP reporter activity (RAW-Dual [1]; [5]): 1.37

Cl.Cl.NC1CCC(NC2CC2c2ccccc2)CC1 (configuration not stated) (library stock concentration (final ~1000-fold dilution): 10 mM)
NF-kB SEAP reporter activity (RAW-Dual [2]; agonist: LPS (TLR4) 0.1 ug/mL): 1.25 | NF-kB SEAP reporter activity (RAW-Dual [2]; [6]): 0.222 | NF-kB SEAP reporter activity (RAW-Dual [2]; [7]): 0.869 | NF-kB SEAP reporter activity (RAW-Dual [2]; [8]): 0.615

CC12CCC(=O)C=C1C=CC1C2CCC2(C)C1CCC21CCC(=O)O1 (configuration not stated)
NF-kB SEAP reporter activity (RAW-Dual [1]; [5]): 1.05

CC12CCC(=O)C=C1C=CC1C2CCC2(C)C1CCC21CCC(=O)O1 (configuration not stated) (library stock concentration (final ~1000-fold dilution): 10 mM)
NF-kB SEAP reporter activity (RAW-Dual [2]; agonist: LPS (TLR4) 0.1 ug/mL): 0.949 | NF-kB SEAP reporter activity (RAW-Dual [2]; [6]): 1.05 | NF-kB SEAP reporter activity (RAW-Dual [2]; [7]): 0.849 | NF-kB SEAP reporter activity (RAW-Dual [2]; [8]): 0.874

Cl.O=C1Cc2cc(CCN3CCN(c4nsc5ccccc45)CC3)c(Cl)cc2N1
NF-kB SEAP reporter activity (RAW-Dual [1]; [4]): 0.412 | NF-kB SEAP reporter activity (RAW-Dual [1]; [5]): 0.73

Cl.O=C1Cc2cc(CCN3CCN(c4nsc5ccccc45)CC3)c(Cl)cc2N1 (library stock concentration (final ~1000-fold dilution): 10 mM)
NF-kB SEAP reporter activity (RAW-Dual [2]; agonist: LPS (TLR4) 0.1 ug/mL): 0.912 | NF-kB SEAP reporter activity (RAW-Dual [2]; [6]): 0.338 | NF-kB SEAP reporter activity (RAW-Dual [2]; [7]): 0.746 | NF-kB SEAP reporter activity (RAW-Dual [2]; [8]): 0.865

O=C1Nc2ccc(CN3C(=O)CSC3=O)cc2/C1=C/c1cc(CN2CCOCC2)c[nH]1
NF-kB SEAP reporter activity (RAW-Dual [1]; [4]): 1.07 | NF-kB SEAP reporter activity (RAW-Dual [1]; [5]): 1.43

O=C1Nc2ccc(CN3C(=O)CSC3=O)cc2/C1=C/c1cc(CN2CCOCC2)c[nH]1 (library stock concentration (final ~1000-fold dilution): 10 mM)
NF-kB SEAP reporter activity (RAW-Dual [2]; agonist: LPS (TLR4) 0.1 ug/mL): 1.89 | NF-kB SEAP reporter activity (RAW-Dual [2]; [6]): 1.3 | NF-kB SEAP reporter activity (RAW-Dual [2]; [7]): 0.605 | NF-kB SEAP reporter activity (RAW-Dual [2]; [8]): 1.13
